# According to the supplement of paper PMC3545927:
# Some of the results follow. No count for the full screen is at hand.
# Biological target: furin, P09958
# Test: furin cleavage Z-score vs untreated control; higher = more cleavage, active = 3.5 or more, inactive = 1 or less, 8 variable residues between constant flanks
# Outline: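 Furin cleavage was scored on 8-mer peptides joined to a cDNA oligonucleotide and bound to magnetic beads at the N-terminus. Digestion with purified furin (1:10 enzyme:substrate, 0.01 ml, 50 mM HEPES pH 7.5, CaCl2, NaCl) lasted 7.5, 15 or 30 min. Freed DNA was tagged with adapters by PCR, sequenced and counted; the cleavage Z-score is the lowess-adjusted log count versus furin-free reactions, scaled by median absolute deviation.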
# Chain of furin, P09958 (P09958 whole entry): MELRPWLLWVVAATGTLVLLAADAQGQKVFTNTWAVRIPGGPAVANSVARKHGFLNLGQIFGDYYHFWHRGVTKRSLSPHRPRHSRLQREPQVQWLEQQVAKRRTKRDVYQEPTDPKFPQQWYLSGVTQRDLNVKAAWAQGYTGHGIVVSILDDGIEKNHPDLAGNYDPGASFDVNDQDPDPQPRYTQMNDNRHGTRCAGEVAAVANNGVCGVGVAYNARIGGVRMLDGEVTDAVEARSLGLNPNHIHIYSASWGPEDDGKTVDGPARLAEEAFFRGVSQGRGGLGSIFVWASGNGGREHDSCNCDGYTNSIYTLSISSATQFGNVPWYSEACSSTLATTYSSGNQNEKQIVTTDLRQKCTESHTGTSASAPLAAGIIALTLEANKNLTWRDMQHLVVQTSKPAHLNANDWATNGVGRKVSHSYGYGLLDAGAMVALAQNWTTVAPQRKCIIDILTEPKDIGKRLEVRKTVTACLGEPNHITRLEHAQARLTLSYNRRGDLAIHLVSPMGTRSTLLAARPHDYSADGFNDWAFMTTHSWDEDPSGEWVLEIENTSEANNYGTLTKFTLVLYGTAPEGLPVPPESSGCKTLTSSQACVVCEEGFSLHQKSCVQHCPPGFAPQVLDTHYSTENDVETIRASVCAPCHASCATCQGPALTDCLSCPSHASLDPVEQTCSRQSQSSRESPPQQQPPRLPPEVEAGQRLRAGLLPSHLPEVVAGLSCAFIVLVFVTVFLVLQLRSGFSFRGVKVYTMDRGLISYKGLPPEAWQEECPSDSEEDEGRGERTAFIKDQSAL
Sequence,furin cleavage Z-score (7.5 min),furin cleavage Z-score (15 min),furin cleavage Z-score (30 min)
CAADLMGYIPAGNASASA [HC226],-1.64 (inactive),-1.67 (inactive),0.444 (inactive)
CARQGRSHHLAGNASASA [FS-2167],0.537 (inactive),1.01,2.02
CARQGRFDRSAGNASASA [FS-190],4.75 (active),6.18 (active),4.85 (active)
CALKWRFDRSAGNASASA [FS-1640],3.41,4.74 (active),4.58 (active)
CALKKRGILSAGNASASA [FS-2409],-1.13 (inactive),-2.56 (inactive),0.734 (inactive)
CAWKDLLEDNAGNASASA [HC1432],0.826 (inactive),1.39,-0.792 (inactive)
CAILSSLTVTAGNASASA [HC1134],-0.227 (inactive),-0.375 (inactive),-0.271 (inactive)
CAIGGAGNNTAGNASASA [HC446],0.332 (inactive),-0.689 (inactive),0.317 (inactive)
CAGSSSTSGIAGNASASA [HC1337],0.384 (inactive),0.604 (inactive),-0.961 (inactive)
CAEVVTPTWVAGNASASA [HC160],0.0725 (inactive),-1.35 (inactive),-0.017 (inactive)
CAVAARRARVAGNASASA [FS-307],1.69,3.8 (active),3.48
CALASRGARVAGNASASA [FS-267],-0.386 (inactive),-0.302 (inactive),0.249 (inactive)
CAASRRRARVAGNASASA [FS-1187],3.47,3.01,4.72 (active)
CAESDAAARVAGNASASA [HC1129],-0.953 (inactive),-0.591 (inactive),-1.03 (inactive)
CARSRRRSRVAGNASASA [FS-3095],1.94,0.692 (inactive),3.48
CASPPRRARVAGNASASA [FS-1571],0.556 (inactive),0.566 (inactive),3.24
CAGKFLADGGAGNASASA [HC809],-1.28 (inactive),-0.358 (inactive),-0.637 (inactive)
CAYLVAYQATAGNASASA [HC953],-0.934 (inactive),-0.739 (inactive),-1.07 (inactive)
CALIVFPDLGAGNASASA [HC1450],-0.678 (inactive),-1.11 (inactive),-0.0519 (inactive)
CARRRRHEGPAGNASASA [FS-2233],3.52 (active),4.96 (active),4.69 (active)
CARRRRASAPAGNASASA [FS-3062],7.44 (active),6.83 (active),5.33 (active)
CARRRRPGGPAGNASASA [FS-2792],-0.8 (inactive),-0.454 (inactive),0.146 (inactive)

Sequence,furin cleavage Z-score (7.5 min),furin cleavage Z-score (15 min),furin cleavage Z-score (30 min)
CARRRRHSPPAGNASASA [FS-2453],5.59 (active),8.37 (active),6.78 (active)
CARRRRHRSYAGNASASA [FS-2078],6.85 (active),11.1 (active),9.14 (active)
CARCTTPCSGAGNASASA [HC1953],-0.496 (inactive),-1.94 (inactive),-0.955 (inactive)
CAENVTSTWVAGNASASA [HC2181],0.856 (inactive),-1.06 (inactive),0.371 (inactive)
CAPGGGQIVGAGNASASA [HC173],-0.67 (inactive),-2.32 (inactive),0.322 (inactive)
CAVVVTSTWVAGNASASA [HC2150],-0.0276 (inactive),-0.308 (inactive),-1.74 (inactive)
CAEVVTSLWVAGNASASA [HC2205],0.73 (inactive),-1.3 (inactive),-0.955 (inactive)
CAACTTPCSGAGNASASA [HC1943],-1.45 (inactive),-0.341 (inactive),-0.2 (inactive)
CASTPCSAMLAGNASASA [HC2546],1.06,0.507 (inactive),-0.199 (inactive)
CARSRRVQCHAGNASASA [FS-2091],-0.135 (inactive),-0.538 (inactive),-0.773 (inactive)
CARRRRLLIKAGNASASA [FS-2597],-0.832 (inactive),-0.657 (inactive),-0.82 (inactive)
CARHHRAAATAGNASASA [FS-2142],-0.187 (inactive),1.63,1.18
CARSTRFAATAGNASASA [FS-2188],-0.54 (inactive),-0.334 (inactive),1.52
CARRRRHTFKAGNASASA [FS-2374],6.02 (active),8.84 (active),8.36 (active)
CARSRRHSPHAGNASASA [FS-2462],9.64 (active),10.4 (active),9.06 (active)
CARRRRAAATAGNASASA [FS-2784],8.16 (active),6.75 (active),5.42 (active)
CAVVCCSMSCAGNASASA [HC2100],-1.04 (inactive),-1.97 (inactive),-0.294 (inactive)
CANDARRTRSAGNASASA [FS-693],6.7 (active),7.77 (active),7.39 (active)
CAKSPRRTRSAGNASASA [FS-1351],5.21 (active),4.36 (active),2.84
CAESTTPCSGAGNASASA [HC1977],-0.591 (inactive),0.488 (inactive),-0.368 (inactive)
CAGTTDRSGAAGNASASA [HC419],1,2.15,-0.141 (inactive)
